An excerpt weighted towards active compounds, which were near 2.1% of everything screened.
KLF5 inhibitor: KLF5 expression inhibitors, primary screen, DLD-1 cells, luminescence | inhibition, % at 5 µM | AID 1700, 2009 | 290,000 compounds, 0.23% hits | DLD-1 KLF5 promoter-luciferase reporter;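 active = inhibition above a per-plate limit of that plate's mean compound inhibition plus 3 SD, cut at about 60% in these data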;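 note: 0% = DMSO wells and 100% = LY294002 at 200 µM; higher means less KLF5 promoter-driven luciferase light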
Ba/F3 V617F tox: reduced viability of JAK2V617F-dependent Ba/F3 cells, primary screen, JAK2V617F inhibitor project, cell-based, Ba/F3 EpoR-JAK2V617F, luminescence; ATP luminescence; inhibition, % at 5.6 µM; 220,000 compounds, 1.1% hits;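 active = inhibition above the campaign mean plus 3 SD over all tested compounds, cut at about 24% in these data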;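 note: cytokine-independent growth of Ba/F3 cells driven by EpoR plus mutant JAK2; 0% = DMSO-treated cells and 100% = JAK inhibitor I control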
APP transl inh: inhibitors of APP translation via 5'UTR reporter, primary screen, APP 5'UTR luciferase, SH-SY5Y cells. SH-SY5Y APP 5'UTR-luciferase reporter, luminescence. 190,000 compounds, 0.82% hits. AID 1285, 2008. inhibition, % at 2 µM;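 active = inhibition above a set limit, derived from the sample mean plus 3 SD, cut at about 45% in these data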
aSyn 5UTR inh: MLPCN primary screen, SNCA 5' untranslated region; alpha-synuclein 5'UTR reporter, inhibitor activity; AID 1813, 2009; inhibition, % (tested at 7.5 µM); 300,000 compounds, 0.82% hits; in the data active = inhibition above about 60%;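 note: H4 neuroglioblastoma cells stably carrying SNCA 5'UTR luciferase fusion; 0% = DMSO wells and 100% = positive control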
BaF3 parental: parental Ba/F3 cell viability inhibition, counter-screen for JAK2V617F inhibitor project, murine pro-B, CellTiter-Glo luminescence | 220,000 compounds, 1.1% hits | CellTiter-Glo ATP luminescence | inhibition, % at 5.6 µM;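 active = inhibition above a per-campaign cutoff, the mean inhibition of all tested compounds plus 3 SD, cut at about 27% in these data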;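 note: 0% = DMSO wells and 100% = JAK Inhibitor I control wells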
IEC-6 cytotox: cytotoxicity in IEC-6 intestinal epithelial cells, primary screen, cytotoxicity control for KLF5 inhibitor project, cell-based, luminescence | inhibition, % at 5 µM | AID 1825, 2009 | IEC-6 cytotoxicity, luminescence viability | 290,000 compounds, 0.78% hits; in the data active = inhibition above about 22%;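 note: 0% = plate median of test compound wells and 100% = cytotoxic reference compound wells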
The depositor's hits bear a star; . = no result shown; ! = not confirmed by another sample.

SMILES | KLF5 inhibitor | Ba/F3 V617F tox | APP transl inh | aSyn 5UTR inh | BaF3 parental | IEC-6 cytotox
CCc1nnc(NC(=O)C(NC(=O)c2ccccc2Cl)C(C)C)s1 (stereo unspecified) | 13.6 | 0.0 | 9.8 | 7.7 | 1.1 | -1.6
Cc1cccnc1NC(=O)CNC(=O)COc1ccccc1 | . | . | . | 16.0 | . | .
O=[N+]([O-])c1ccc(O)c(CSc2nnnn2-c2ccccc2)c1 | -5.0 | . | . | 10.6 | . | -0.9
Cc1nc(-c2nnc(SCC(=O)Nc3cc(Cl)cc(Cl)c3)n2C)cs1 | -29.5 | 0.8 | . | -3.0 | -3.6 | -0.7
CCCCOc1ccc(CSCCN=C(N)N)cc1 | -20.9 | 38.5* | -40.8 | -58.4 | 76.2* | 1.8
Nc1ccc(Oc2ccccc2-c2ccccc2)cc1 | . | . | . | 104.4* | . | .
Cc1nonc1CN(C)C(=O)CC1C(=O)NCCN1Cc1ccc(F)c(F)c1 (stereo unspecified) | -14.7 | -2.3 | -11.9 | -26.2 | 4.2 | -6.3
N#Cc1nc(Cl)c(Cl)c(NN)c1Cl | -16.3 | -4.8 | . | -19.1 | 1.1 | -2.5
COc1cccc(COC(=O)C2CC(=O)N(Cc3ccc(C)cc3)C2)c1OC (stereo unspecified) | . | . | . | -1.4 | . | .
Cc1c(C(=O)C(=O)N2c3ccccc3CC2C)c2ccccc2n1C (stereo unspecified) | 3.6 | 2.6 | -7.4 | -8.0 | 8.0 | 9.1
CCN1CCN(Cc2ccc(NC(=O)c3cc(NC(=O)c4cc(-c5ccc(OC)cc5)n[nH]4)cc(OC)c3)cc2C(F)(F)F)CC1 | . | . | . | 106.2* | . | .
O=C1CCCC(=O)C1=Cc1c[nH]c2ccccc12 | -17.8 | -3.8 | 4.0 | -8.2 | -0.5 | 0.1
COc1cc(C2C(C#N)=C(N)Oc3cc(N)ccc32)cc(OC)c1OC (stereo unspecified) | 6.6 | -3.5 | 95.3* | . | 3.3 | -0.9
C[n+]1c2n(c3ccccc31)N=C(c1ccc(-c3ccccc3)cc1)CS2 | 17.8 | 99.3* | 0.4 | 10.4 | 71.0* | 15.9
O=C(COc1ccc([N+](=O)[O-])cc1)NCc1cccnc1 | -63.3 | 1.4 | -24.6 | -19.8 | 10.4 | -2.1
Cc1ccc(C(=O)NC(C)c2nnc(SCC(=O)NC3CCCC3)n2C)cc1 (stereo unspecified) | -40.9 | . | . | -22.0 | . | -7.3
CCOC(=O)c1c(C)nc2ccc(C)cn12 | -68.4 | -2.3 | -3.9 | 23.4 | 5.0 | -2.4
CCOC(=O)C1(Cc2ccccc2C(F)(F)F)CCN(Cc2ccon2)CC1 | -7.3 | -0.4 | . | 30.6 | 4.7 | 3.8
CCOc1ccc(C(Nc2cccnc2)c2cc(Cl)c3cccnc3c2O)cc1 (stereo unspecified) | 19.2 | 3.1 | 8.4 | 66.8* | 9.7 | 0.3
Cc1cc(C)c(C)c(S(=O)(=O)NCc2cccnc2)c1C | -10.8 | 4.4 | 3.8 | 4.5 | 6.0 | 0.4
COc1ccc2cc[nH]c2c1 | -31.6 | -1.9 | -4.5 | 70.8* | 7.7 | 5.0
Nc1nn(-c2cccc(F)n2)cc1-c1ccccc1 | -62.0 | 3.6 | -213.2 | -112.7 | 0.8 | 12.8
O=C(CSc1nnnn1C1CCCCC1)Nc1ccccc1F | -1.6 | -3.9 | -16.4 | 4.4 | 3.2 | 10.6
COc1cc(C(=O)NC(=S)NNC(=O)c2cnccn2)cc(OC)c1OC | 18.0 | 6.8 | 1.3 | 78.9* | 15.4 | -4.8
C#CC[N+](C)(C)CCCCCCCCCC | 28.2 | 78.5* | -4.4 | 75.3* | 78.9* | 20.7
SMILES | KLF5 inhibitor | Ba/F3 V617F tox | APP transl inh | aSyn 5UTR inh | BaF3 parental | IEC-6 cytotox
O=C(NNC(=S)Nc1ccc(F)cc1)c1ccccc1OC(F)F | -18.8 | -0.7 | 12.5 | -62.7 | 4.7 | -1.7
Cn1cc(C(=O)N/N=C/C(Br)=C/c2ccccc2)ccc1=O | -35.0 | 1.4 | 84.7* | -42.2 | 2.4 | 9.6
COc1ccc(C(=O)N2CCN(c3ccc([N+](=O)[O-])c(NCCc4ccc(OC)c(OC)c4)c3)CC2)cc1 | -20.2 | 6.1 | 18.4 | 16.5 | 11.8 | 1.1
NC(=O)COC(=O)CC(NC(N)=O)c1ccc(Cl)cc1 (stereo unspecified) | -16.7 | -4.9 | -11.9 | 1.6 | -2.5 | 2.6
CCCCC(=O)NC(c1ccccc1Cl)c1ccc2cccnc2c1O (stereo unspecified) | 71.5* | . | . | 83.4* | . | 19.4
COc1ccc(C(=S)N2CCN(c3cccc(Cl)c3)CC2)c(OC)c1 | 39.7 | 71.2* | 83.6* | 42.9 | 40.8* | 53.6*
CC(C(=O)c1ccc(-c2ccccc2)cc1)[n+]1ccccc1 (stereo unspecified) | -5.8 | 47.0* | 1.7 | 12.5 | 63.6* | -1.4
Cc1ccc(S(C)(=O)=O)cc1C(=O)NC(C)C1CC2CCC1C2 (stereo unspecified) | -25.1 | . | . | 3.4 | . | 2.2
Cc1ccc(C)c(Nc2cc(C)nc3ccccc23)c1 | . | . | . | 27.8 | . | .
CCCc1c(C)nn(C(=O)/C(C#N)=N/Nc2ccccc2[N+](=O)[O-])c1C | -24.1 | -1.7 | -64.5 | -33.8 | 3.9 | -1.3
COc1ccc(/C=N/n2c(SC)nnc2-c2ccccc2)c(OC)c1OC | 39.6 | 85.8* | 44.4 | . | 79.4* | 68.4*
COc1ccc(N=C2S/C(=C\c3ccc(Cl)c([N+](=O)[O-])c3)C(=O)N2CCN(C)C)cc1 | -38.6 | . | . | 80.6* | . | 18.2
Cc1n(C)c2cc(Cl)ccc2[n+]1Cc1ccccc1 | -14.7 | 55.6* | 4.8 | 16.2 | 94.2* | 3.3
Cc1csc(NC(=O)c2ccc(N3CCCC3=O)cc2)n1 | -121.1 | -2.6 | -47.4 | 101.0* | 10.1 | -1.8
COc1ccccc1NC(=O)c1nnn(CC(=O)Nc2ccccc2)c1N | -10.2 | 4.0 | -9.1 | -1.2 | 8.6 | 4.8
COc1ccc(C2/C(=C(/O)c3ccc(C)cc3)C(=O)C(=O)N2C)c(OC)c1 (stereo unspecified) | -21.3 | . | . | 16.5 | . | 1.1
CN(C)c1ccc(-c2nc3cc(N)ccc3o2)cc1 | 7.7 | . | . | 93.4* | . | 2.0
Cc1cc(C)c2c(CCl)cc(=O)oc2c1 | -8.0 | -4.0 | 94.2* | 91.1* | -7.9 | -7.3
CN(C)c1ccc(NC2=C(Cl)C(=O)c3ccccc3C2=O)cc1 | -109.5 | 3.9 | 93.9* | -116.1 | 7.0 | 24.7*
CCCOc1ccc(CCC(=O)N/N=C/c2ccncc2)cc1 | -8.6 | 1.0 | . | -1.3 | -1.2 | 0.8
COc1ccc(-c2ncncc2-c2csc(C)n2)c(O)c1 | -11.5 | -1.8 | -0.2 | -2.1 | 31.7* | -2.0
COc1cc(C)c(C(=O)CC(=O)c2c(C)cc(OC)cc2C)c(C)c1 | . | . | . | 72.2* | . | .
O=C(Oc1ccc2ccccc2c1)c1ccco1 | -49.4 | -1.3 | 18.6 | -12.5 | 4.0 | -1.0
